# In ChEMBL document CHEMBL3988442, “University of Dundee, Small-Polar-MMV Screening Library” (2021):
# The campaign covered roughly 48,000 compounds. About 13,000 (27%) showed an effect of 50% or more. The list shows a part of the results.
# Tested on: Wolbachia pipientis
# Assay: Anti-Wolbachia Cell-Based Screen
# Assay type: functional
# Design: scale not given: in the data most compounds retested in dose-response had high values
# Conditions: 5 µM
row,SMILES,Percent Effect
1,CN1CC(Nc2nc3c(cnn3-c3ccccc3)c(=O)[nH]2)CCC1=O (centres undefined),9.222%
2,CCN1C[C@@H]2CN(C(=O)c3ccsc3)C[C@@H]2C1=O,-7.34%
3,CCc1c(C(=O)O)nnn1-c1ccc(C)cc1C,82.86%
4,Cc1cc(C(=O)Nc2ccc3c(c2)N(C)CCN(C)C3)on1,108.1%
5,CC(C)CNC(=O)CN(CC(=O)NCC(C)C)S(C)(=O)=O,89.59%
6,CCN(Cc1cccc(C(=O)Nc2c(C)cnn2C)c1)[C@H]1COC[C@@H]1O,2.472%
7,Cc1cccc(C2(NCCCS(C)(=O)=O)CCCC2)c1,-2.725%
8,CCn1c(N)nc2cc(C(=O)N3CCN(c4nccs4)CC3)cnc21,5.725%
9,COCCn1ccnc1C1CCCN(C(=O)c2cccnc2SC)C1 (centres undefined),-0.1241%
10,CCN1CCC2(CC1)CC(CC(=O)N(C)C)c1ccc(F)cc12 (centres undefined),112.9%
11,CCN1CCCCC1C(=O)N1CCC(OC2CCCC2)CC1 (centres undefined),102.5%
12,COc1cccc(-n2nnc(C(=O)N3CCNC(=O)C3)c2C)c1,2.603%
13,CCCN(CC(F)(F)F)C(=O)c1cc(F)cc2[nH]cnc12,-1.946%
14,CCn1nc2c(cc1=O)CN(Cc1nc(-c3ccoc3)no1)CC2,-3.016%
15,Cc1nc(C)n(CC2CN(CCn3cccn3)CCO2)n1 (centres undefined),6.801%
16,Cc1cnn(CC2CCCN2Cc2cc(=O)n3cc(C)ccc3n2)c1 (centres undefined),11.19%
17,O=C(NCCCN1CCc2ccccc2C1)c1cccnc1O,6.847%
18,CCc1c(C)nn(CCN2CC3(CCOC3)CCC2=O)c1C (centres undefined),-12.78%
19,COCCCN1CC2(CCN(Cc3cc(C(C)C)no3)CC2)CC1=O,-15.73%
20,CCC(O)(CNCc1ccncc1)c1ccc(Br)cc1 (centres undefined),15.97%
21,CSc1ccccc1CN1C[C@@H]2CC[C@H](C1)N(CC1CC1)C2=O,-21.61%
22,CCN(Cc1ccoc1)C(=O)c1cc2c(c(S(N)(=O)=O)c1)CCC2,-33.33%

row,SMILES,Percent Effect
1,Cc1csc([C@@H]2C[C@H]3CN(c4ncc(F)cn4)C[C@H]3O2)n1.O=C(O)C(F)(F)F,98.65%
2,Cc1nccnc1N1Cc2cnc(CC(C)C)nc2C1,-0.1537%
3,CC(O)CNC(=O)NCc1ccc(N2CCNC(=O)C2)cc1 (centres undefined),-1.608%
4,NS(=O)(=O)CCN1CCOC(c2ccsc2)C1 (centres undefined),-9.667%
5,c1ccc(C2=NOC3(CCN(Cc4c[nH]c5ccccc45)CC3)C2)cc1,122.3%
6,O=C(NC1CCCC1)c1cc2c(s1)CCN2C(=O)c1ccccc1,94.77%
7,CCCc1nc(CNc2cc(CS(C)(=O)=O)ccc2Cl)no1,-7.067%
8,Cc1ccc(CN2C(=O)CC[C@]23CC[C@@H](NCC2CCOC2)CC3)cc1.O=C(O)C(F)(F)F (some centres undefined),-23.04%
9,O=C(NCC1CCCO1)c1coc(Cn2cnc3ccccc32)n1 (centres undefined),1.583%
10,NC(=O)C1CCN(C(=O)NCCOc2ccc3c(c2)OCO3)C1 (centres undefined),88.72%
11,CNS(=O)(=O)CCCN1CCN(C(C#N)c2ccccc2)CC1 (centres undefined),112.4%
12,O=C(Cc1ccccn1)N1CCc2ncnc(N3CCCC3)c2CC1.O=C(O)C(F)(F)F,-1.895%
13,Cc1cccc(-c2nccnc2C2CCCN(C)C2)c1C (centres undefined),89.85%
14,O=C(NCc1ccc(Cl)s1)c1cc(CN2CCCC(O)C2)on1 (centres undefined),3.439%
15,Cc1ccoc1-c1nnc(CN2CCn3c(nnc3C3CC3)C2)o1,8.401%
16,CCOCCCC(=O)N1CCN(C(=O)Cc2cccc(OC)c2)CC1,-5.603%
17,O=C1NCCN(Cc2ccoc2)C1CC(=O)N1CCc2sccc2C1 (centres undefined),-12.03%
18,CCn1ncc2c1C(COC)CN(Cc1ccc(F)cc1)C2.O=C(O)C(F)(F)F.O=C(O)C(F)(F)F (centres undefined),110%
19,Cc1ncsc1-c1nc(Cc2cccs2)nn1C1CCN(C)CC1,-9.082%
20,Cn1nnnc1SCCNC(=O)C1CCN(C(=O)C2CC2)CC1,0.3316%
21,CC(C(=O)NCCOc1ccc2c(c1)OCO2)n1cncn1 (centres undefined),5.572%
22,CS(=O)(=O)N1C[C@H]2CNC[C@@]2(C(=O)NCCCc2ccccc2)C1,15.21%

row,SMILES,Percent Effect
1,O=C(C1CCOCC1)N1C[C@H]2CC[C@@H]1CN(C1Cc3ccccc3C1)C2,13.64%
2,Cc1cc(-c2nn(C)c(Cl)c2CN2CC[C@H](CO)[C@@H](O)C2)no1,35.82%
3,CNC(=O)[C@@H](c1ccccc1F)N1CCC[C@H]1C(=O)NC1CC1.Cl,0.6767%
4,Cc1cccc(NC(=O)N2CCCn3cnc(CN4CCCC4)c3C2)c1.O=C(O)C(F)(F)F,-10.04%
5,N#Cc1cc(NC(=O)c2cc[nH]n2)ccc1N1CCC(O)CC1,-7.892%
6,CCc1nc(CN2CCCC(N(C)Cc3cnn(C)c3)C2)no1 (centres undefined),10.72%
7,COCC(=O)N1CCC(C(=O)Nc2ccc(C(C)=O)cc2)CC1,-27.44%
8,CCn1c(C)nnc1CN(C)C1CCN(CC2CCC2)C1 (centres undefined),111.4%
9,CN1CCN(C(=O)C2CCCc3[nH]ncc32)CC1 (centres undefined),-8.316%
10,COC(=O)c1ccc(C2CC(=O)Oc3cc(C)[nH]c(=O)c32)cc1 (centres undefined),-3.935%
11,COCCS(=O)(=O)NC(C)c1cccc(-n2cccn2)c1 (centres undefined),2.381%
12,CN(Cc1ccncc1)C1COC2(CCN(Cc3cccs3)CC2)C1.O=C(O)C(F)(F)F.O=C(O)C(F)(F)F.O=C(O)C(F)(F)F (centres undefined),100.2%
13,COc1ccccc1OC1(C(=O)O)CCN(c2nc(C)cnc2C)CC1,-31.32%
14,CC1CCN(Cc2ccc(CNC(=O)c3ccn(C)c(=O)c3)cc2)CC1,110.1%
15,CCN(C)C[C@@H]1CN(S(=O)(=O)c2ccc(OC)cc2)C[C@@H]1CO,9.662%
16,O=C(CN1C[C@H]2CC[C@@H]1CN(Cc1ccccn1)C2)Nc1ccccc1,0.8626%
17,Cn1c2ccc(F)cc2c2ncn(CCCN(CCO)CCO)c(=O)c21,122.3%
18,CC(C)COCC(NC(=O)c1cc[nH]n1)c1ccco1 (centres undefined),4.731%
19,CC(C)CCc1cc(C(=O)O)nc2[nH]c(=O)[nH]c(=O)c12,107.7%
20,COc1coc(CN2CCCC(CCc3ccc(F)cc3)C2)cc1=O (centres undefined),20.93%
